Assay [1] can be described thus: NCI Yeast Anticancer Drug Screen. Data for the rad50 strain (AID 155).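 Note: 0% = growth of vehicle-only cultures of the same strain.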 The following applies: S. cerevisiae rad50 strain growth inhibition, hits give high values. In a few lines: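 Genetically altered yeast (DNA repair pathway); compound treatment; growth inhibition vs vehicle ctrl.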
A short description of assay [2]: NCI Yeast Anticancer Drug Screen. Data for the mec2-1 strain (AID 157). The settings on record: S. cerevisiae mec2-1 strain, hits give high values. The gist of the method:
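Test agents were screened against the mec2-1 yeast strain, with defined DNA repair or cell cycle alteration. Growth was scored as inhibition against vehicle-only controls.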

Assay [3] is described as follows: NCI Yeast Anticancer Drug Screen. Data for the sgs1 mgt1 strain (AID 161).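 Note: 0% = growth of cultures given vehicle only.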 The settings on record: S. cerevisiae sgs1 mgt1 strain, hits give high values. In a few lines: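 Read-out: growth inhibition vs vehicle controls. Cells: mutant yeast strain deficient in DNA damage repair.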
Assay [4] in a line: NCI Yeast Anticancer Drug Screen. Data for the cln2 rad14 strain (AID 165).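 Note: 0% = growth equal to vehicle treated cultures.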 The settings on record: S. cerevisiae cln2 rad14 strain, hits give high values. The gist of the method:
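Growth of compound-exposed yeast (cln2 rad14 genotype) measured and expressed as inhibition relative to vehicle.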

Assay [5] in a line: NCI Yeast Anticancer Drug Screen. Data for the bub3 strain (AID 167). The following applies: S. cerevisiae bub3 mutant strain, hits give high values. The gist of the method:
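Yeast carrying a defined mutation is treated with each compound, and growth is compared with that of vehicle-exposed cells to give inhibition.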

A short description of assay [6]: NCI Yeast Anticancer Drug Screen. Data for the mlh1 rad18 strain (AID 175). The settings on record: S. cerevisiae mlh1 rad18 strain growth inhibition, hits give high values. The gist of the method:
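In this whole-cell yeast screen, a strain with altered DNA damage repair is challenged with compound, and its growth is measured against matched vehicle-treated controls.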

Where [7] appears, read: at 5.0 µM (retest, dose inferred, filed as 0.5).
[8] abbreviates: at 50.0 µM (retest, dose inferred, filed as 5.0).

About 79,000 compounds went through this panel and 15% of them were active in at least one assay; those are over-represented in the sample as a whole. Unmarked numbers belong to inactive results. Calls of active or inactive are those of the source. Cut-off read from the data, not from the text of the source: active = growth inhibition above about 70%; inactive = the rest.

In PubChem BioAssay (NCI) one finds growth inhibition data, which are given here for nine compounds.

As to `O=C(CCl)NC(=O)N(/N=C/c1ccco1)c1ccccc1`, the growth inhibition is -1% in assay [1] (setting [7]); 52% in assay [1] (setting [8]); 44.8% in assay [1] (at 50.0 µM); 3% in assay [2] (setting [7]); 60% in assay [2] (setting [8]); 47% in assay [2] (at 50.0 µM). The growth inhibition in assay [3] (setting [7]) is -4%; in assay [3] (setting [8]) it was 38%; in assay [3] (at 50.0 µM), 55.2%; in assay [4] (setting [7]), 1%; in assay [4] (setting [8]) it was 24%; in assay [4] (at 50.0 µM) it was -16.1%. Further, the growth inhibition in assay [5] (setting [7]) was 3%; in assay [5] (setting [8]), 83% (active); in assay [5] (at 50.0 µM), 59.2%; in assay [6] (setting [7]), 3%; in assay [6] (setting [8]), 68%; in assay [6] (at 50.0 µM), 58%.

Consider `CC1(C)N=C(N)N=C(N)N1c1cccc(OCc2cccc(N)c2)c1`, for which the growth inhibition in assay [1] (setting [7]) was -2%; in assay [1] (setting [8]), 1%; in assay [1] (at 50.0 µM), 15.8%; in assay [2] (setting [7]), 12%; in assay [2] (setting [8]), -5%; in assay [2] (at 50.0 µM) it was 5.65%. The growth inhibition in assay [3] (setting [7]) was -7%; in assay [3] (setting [8]), 1%; in assay [3] (at 50.0 µM), -8.35%; in assay [4] (setting [7]) it was 13%; in assay [4] (setting [8]), -9%; in assay [4] (at 50.0 µM) it was 65.5%. Besides, the growth inhibition in assay [5] (setting [7]) was -20%; in assay [5] (setting [8]), -4%; in assay [5] (at 50.0 µM), -36.9%; in assay [6] (setting [7]), 5%; in assay [6] (setting [8]), 1%; in assay [6] (at 50.0 µM) it was 9.1%.

`Cc1c(O)c(Br)c(Br)c(Br)c1Br`: the growth inhibition was 82% (active) in assay [1] (setting [7]); 94% (active) in assay [1] (setting [8]); 95.5% (active) in assay [1] (at 50.0 µM); 78% (active) in assay [2] (setting [7]); 97% (active) in assay [2] (setting [8]); 87.1% (active) in assay [2] (at 50.0 µM). The growth inhibition was 81% (active) in assay [3] (setting [7]); 96% (active) in assay [3] (setting [8]); 96.1% (active) in assay [3] (at 50.0 µM); 93% (active) in assay [4] (setting [7]); 96% (active) in assay [4] (setting [8]); 94.7% (active) in assay [4] (at 50.0 µM). The growth inhibition was 84% (active) in assay [5] (setting [7]); 96% (active) in assay [5] (setting [8]); 93% (active) in assay [5] (at 50.0 µM); 87% (active) in assay [6] (setting [7]); 95% (active) in assay [6] (setting [8]); 94.1% (active) in assay [6] (at 50.0 µM).

With `CCC[CH2][Ge]([CH2]CCC)([CH2]CCC)[O]C(=O)CC(=O)c1ccccc1`, the growth inhibition is 10% in assay [1] (setting [7]); 62% in assay [1] (setting [8]); 53.3% in assay [1] (at 50.0 µM); -3% in assay [2] (setting [7]); 65% in assay [2] (setting [8]); 45.1% in assay [2] (at 50.0 µM). In addition, the growth inhibition was 6% in assay [3] (setting [7]); 41% in assay [3] (setting [8]); 32.2% in assay [3] (at 50.0 µM); 1% in assay [4] (setting [7]); 20% in assay [4] (setting [8]); 43.5% in assay [4] (at 50.0 µM). The growth inhibition was -17% in assay [5] (setting [7]); 27% in assay [5] (setting [8]); 79.5% (active) in assay [5] (at 50.0 µM); -1% in assay [6] (setting [7]); 46% in assay [6] (setting [8]); 67.4% in assay [6] (at 50.0 µM).

For `S=c1nc(/C=C/c2ccc(Cl)c(Cl)c2)[nH][nH]1`, the growth inhibition was 29% in assay [1] (setting [7]); 68% in assay [1] (setting [8]); 79.5% (active) in assay [1] (at 50.0 µM); 28% in assay [2] (setting [7]); 51% in assay [2] (setting [8]); 44.8% in assay [2] (at 50.0 µM). In addition, the growth inhibition in assay [3] (setting [7]) is 27%; in assay [3] (setting [8]), 51%; in assay [3] (at 50.0 µM), 65.2%; in assay [4] (setting [7]), 31%; in assay [4] (setting [8]), 42%; in assay [4] (at 50.0 µM), 65%. Also, the growth inhibition is 33% in assay [5] (setting [7]); 67% in assay [5] (setting [8]); 83.7% (active) in assay [5] (at 50.0 µM); 39% in assay [6] (setting [7]); 71% (active) in assay [6] (setting [8]); 22.6% in assay [6] (at 50.0 µM).

`NCCC1=CCCCC1`: the growth inhibition was 1% in assay [1] (setting [7]); 95% (active) in assay [1] (setting [8]); 88.2% (active) in assay [1] (at 50.0 µM); 5% in assay [2] (setting [7]); 97% (active) in assay [2] (setting [8]); 90.5% (active) in assay [2] (at 50.0 µM). The growth inhibition in assay [3] (setting [7]) was 2%; in assay [3] (setting [8]), 98% (active); in assay [3] (at 50.0 µM), 88.3% (active); in assay [4] (setting [7]) it was -7%; in assay [4] (setting [8]), 96% (active); in assay [4] (at 50.0 µM), 35.6%. In addition, the growth inhibition is -4% in assay [5] (setting [7]); 96% (active) in assay [5] (setting [8]); 65% in assay [5] (at 50.0 µM); -2% in assay [6] (setting [7]); 97% (active) in assay [6] (setting [8]); 90% (active) in assay [6] (at 50.0 µM).

With `Cc1cc(C)c(O)c(C2CC3CCC2(C)C3(C)C)c1` (configuration not stated), the growth inhibition in assay [1] (setting [7]) was 2%; in assay [1] (setting [8]) it was 87% (active); in assay [1] (at 50.0 µM) it was 95.6% (active); in assay [2] (setting [7]), 1%; in assay [2] (setting [8]), 92% (active); in assay [2] (at 50.0 µM) it was 95% (active). The growth inhibition in assay [3] (setting [7]) was 5%; in assay [3] (setting [8]), 91% (active); in assay [3] (at 50.0 µM) it was 95.8% (active); in assay [4] (setting [7]) it was 4%; in assay [4] (setting [8]) it was 91% (active); in assay [4] (at 50.0 µM), 95.2% (active). Further, the growth inhibition in assay [5] (setting [7]) was 7%; in assay [5] (setting [8]), 92% (active); in assay [5] (at 50.0 µM), 96.5% (active); in assay [6] (setting [7]), -1%; in assay [6] (setting [8]), 94% (active); in assay [6] (at 50.0 µM) it was 95.5% (active).

As to `C=C1CC2(CC(C(C)C)CCC2C)OC1=O` (configuration not stated), the growth inhibition is 14% in assay [1] (setting [7]); 38% in assay [1] (setting [8]); 7.5% in assay [1] (at 50.0 µM); 13% in assay [2] (setting [7]); 52% in assay [2] (setting [8]); -2.45% in assay [2] (at 50.0 µM). Moreover, the growth inhibition in assay [3] (setting [7]) was 23%; in assay [3] (setting [8]) it was 54%; in assay [3] (at 50.0 µM) it was 14.7%; in assay [4] (setting [7]) it was 31%; in assay [4] (setting [8]) it was 57%; in assay [4] (at 50.0 µM) it was 19.6%. Also, the growth inhibition is 42% in assay [5] (setting [7]); 53% in assay [5] (setting [8]); -11.8% in assay [5] (at 50.0 µM); 35% in assay [6] (setting [7]); 64% in assay [6] (setting [8]); 2.3% in assay [6] (at 50.0 µM).

For the compound `C=C1OC(=O)C(=O)N1CC(=O)O`, the growth inhibition in assay [1] (setting [7]) is -156%; in assay [1] (setting [8]), -170%; in assay [1] (at 50.0 µM) it was -1.35%; in assay [2] (setting [7]), -50%; in assay [2] (setting [8]) it was -54%; in assay [2] (at 50.0 µM), 5.4%. Moreover, the growth inhibition is -61% in assay [3] (setting [7]); -70% in assay [3] (setting [8]); -5.5% in assay [3] (at 50.0 µM); -54% in assay [4] (setting [7]); -69% in assay [4] (setting [8]); 44.9% in assay [4] (at 50.0 µM). In addition, the growth inhibition was -70% in assay [5] (setting [7]); -82% in assay [5] (setting [8]); -6.45% in assay [5] (at 50.0 µM); -139% in assay [6] (setting [7]); -119% in assay [6] (setting [8]); 4.05% in assay [6] (at 50.0 µM).
